Assay [1] concerns the target Transcription factor E2F1 (Homo sapiens) (UniProt Q01094). The experiment in a line: ATG_E2F_CIS: Attagene CIS-FACTORIAL HepG2 Assay for human E2F Transcription Factor 1 (AID 2282935). The settings on record: HepG2 Attagene cis-reporter, E2F reporter RNA transcripts; actives raise or lower the signal. Summed up: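 Cis-element reporter mRNA induction in transiently transfected HepG2, 24 h exposure. Activity fitted in both directions relative to DMSO negative control.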

A short description of assay [2]: ATG_M_61_CIS: Attagene CIS-FACTORIAL HepG2 Assay for M61 Transcription Factor (Internal Marker) (AID 2282937). The settings on record: HepG2 Attagene CIS-FACTORIAL M61 internal marker reporter; actives raise or lower the signal. An outline of the steps:
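Using transiently transfected HepG2 liver cells, reporter transcript levels were assessed 24 h post-dosing by RT-PCR and capillary electrophoresis. Changes in either direction were fitted relative to DMSO controls.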

A short description of assay [3]: ATG_M_19_CIS: Attagene CIS-FACTORIAL HepG2 Assay for M19 Transcription Factor (Internal Marker) (AID 2282939). The settings on record: HepG2 Attagene CIS-FACTORIAL M19 internal marker reporter; actives raise or lower the signal. An outline of the steps: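 Readout: fluorescent reporter-transcript fragments by capillary electrophoresis after RT-PCR. Human HepG2 liver cells carried transfected MRTU constructs reporting endogenous transcription-factor activity; exposure 24 h. Gain or loss of signal fitted relative to DMSO.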

Assay [4] is described as follows: ATG_ERE_CIS: Attagene CIS-FACTORIAL HepG2 Assay for Estrogen Response Element (ERE) (AID 2282940). The settings on record: HepG2 ERE cis-reporter, Attagene RNA transcript; actives raise or lower the signal. An outline of the steps:
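Readout: reporter mRNA induction by RT-PCR, FAM-labelled primer extension, HpaI digestion and capillary electrophoresis, 24 h after dosing transfected HepG2 cells. Endogenous transcription factors act on cis-element-regulated reporters. Gain or loss fitted against DMSO.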

Assay [5] is described as follows: ATG_Ets_CIS: Attagene CIS-FACTORIAL HepG2 Assay for human Erythroblast Transformation Specific (ETS) (AID 2282941). The settings on record: HepG2 ETS cis-reporter transcription, actives raise or lower the signal. An outline of the steps:
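After transient cis-reporter transfection, HepG2 cells receive test chemical for 24 h. Reporter mRNA levels, measured by RT-PCR and capillary electrophoresis fluorescence, are analysed bidirectionally relative to the DMSO baseline.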

For assay [6], the target named is Hepatocyte nuclear factor 3-beta (Homo sapiens) (UniProt Q9Y261). The experiment in a line: ATG_FoxA2_CIS: Attagene CIS-FACTORIAL HepG2 Assay for human Forkhead box A2 (FOXA2) (AID 2282942). The settings on record: HepG2 cis-reporter transcription factor activity, 24 h; actives raise or lower the signal. Summed up:
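Fluorescence signal of reporter cDNA fragments, separated by capillary electrophoresis, reflects endogenous transcription factor activity in transfected HepG2 after 24 h. Both increases and decreases fitted against DMSO.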

A short description of assay [7]: ATG_FoxO_CIS: Attagene CIS-FACTORIAL HepG2 Assay for human Forkhead box O (FoxO) (AID 2282943). The settings on record: HepG2 Attagene cis-reporter, FoxO element, mRNA; actives raise or lower the signal. An outline of the steps: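 Human hepatoma HepG2 cells carry transiently introduced reporter transcription units controlled by cis promoter elements. Chemical treatment lasted 24 h, and mRNA signal was compared with DMSO.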

The nature of assay [8]: ATG_GATA_CIS: Attagene CIS-FACTORIAL HepG2 Assay for human GATA Binding Protein (AID 2282944). The settings on record: HepG2 GATA cis-element reporter, Attagene multiplex mRNA; actives raise or lower the signal. Summed up:
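Read-out: fluorescent reporter mRNA fragments resolved by capillary electrophoresis after RT-PCR. Human liver HepG2 cells carried transiently transfected cis-regulated reporter constructs; chemicals incubated 24 h; gain or loss of signal fitted relative to DMSO.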

A short description of assay [9]: ATG_GLI_CIS: Attagene CIS-FACTORIAL HepG2 Assay for human Zinc Finger Protein GLI1 (AID 2282945). The settings on record: HepG2, Attagene cis-factorial reporter mRNA, GLI element; actives raise or lower the signal. An outline of the steps:
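Bidirectional curve fits relative to DMSO, using reporter mRNA levels from RT-PCR plus capillary electrophoresis. Cells were HepG2 transiently carrying cis-regulated reporter constructs, harvested 24 h after dosing.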

Assay [10] is described as follows: ATG_ISRE_CIS: Attagene CIS-FACTORIAL HepG2 Assay for human Interferon Regulatory Factor 1 (IRF1) binding to an Interferon-Stimulated Response Element (ISRE) (AID 2282948). The settings on record: HepG2 ISRE cis-reporter (Attagene), mRNA transcription readout; actives raise or lower the signal. Summed up: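 Quantitation relies on labelled RT-PCR fragments separated by capillary electrophoresis. Human HepG2 cells bearing cis-promoter reporter constructs were treated 24 h; DMSO served as baseline for bidirectional fitting.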

Assay [11] in a line: ATG_M_32_CIS: Attagene CIS-FACTORIAL HepG2 Assay for M32 Transcription Factor (Internal Marker) (AID 2282949).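 Further: background control marker of the multiplexed CIS panel rather than a real target.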 The settings on record: HepG2 Attagene cis-factorial M32 reporter, mRNA; actives raise or lower the signal. Summed up: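 HepG2 cells transiently transfected with multiplexed cis-regulated reporter units, dosed 24 h. Reporter mRNA quantified by RT-PCR, 6-FAM labelling, HpaI digestion and capillary electrophoresis; bidirectional fit vs DMSO.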

Assay [12] is described as follows: ATG_M_06_CIS: Attagene CIS-FACTORIAL HepG2 Assay for M06 Transcription Factor (Internal Marker) (AID 2282950). The settings on record: HepG2 Attagene CIS-FACTORIAL M06 internal marker reporter; actives raise or lower the signal. An outline of the steps: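 Terse: HepG2, transient MRTU transfection (FuGene 6), 24 h dosing; total RNA, oligo(dT) RT, PCR, FAM label, HpaI cut, capillary electrophoresis; bidirectional fit vs DMSO baseline; background-control endpoint.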

Assay [13] concerns the target Hepatocyte nuclear factor 6 (Homo sapiens) (UniProt Q9UBC0). Put plainly: ATG_HNF6_CIS: Attagene CIS-FACTORIAL HepG2 Assay for human Hepatocyte Nuclear Factor 6 (HNF6) (AID 2282952). The settings on record: HepG2 Attagene cis-factorial HNF6 reporter transcription; actives raise or lower the signal. Summed up: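 HepG2 cells transiently transfected with cis-element-driven multiple reporter transcription units, dosed 24 h; reporter mRNA quantified by RT-PCR, FAM primer extension, HpaI digestion and capillary electrophoresis; bidirectional fit versus DMSO baseline.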

Assay [14] has as its target Heat shock factor protein 1 (Homo sapiens) (UniProt Q00613). The experiment in a line: ATG_HSE_CIS: Attagene CIS-FACTORIAL HepG2 Assay for human Heat Shock Transcription Factor 1 (HSE) (AID 2282953). The settings on record: HepG2 HSE cis-reporter, Attagene RNA transcription; actives raise or lower the signal. An outline of the steps:
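Read-out: fluorescence of reporter-specific RT-PCR fragments separated by capillary electrophoresis. HepG2 carrying transfected cis-element reporter units; 24 h dosing; activity fitted in both directions relative to DMSO baseline.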

Assay [15] is described as follows: ATG_MRE_CIS: Attagene CIS-FACTORIAL HepG2 Assay for human Metal Responsive Element (MRE) (AID 2282954). The settings on record: HepG2 MRE cis-reporter transcription, Attagene multiplex; actives raise or lower the signal. An outline of the steps:
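Transient MRTU transfection of HepG2 (FuGene 6); 24 h dosing; total RNA → oligo(dT) RT, PCR, 6-FAM primer extension, HpaI cut, CE. Bidirectional fit vs DMSO.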

A short description of assay [16]: ATG_EGR_CIS: Attagene CIS-FACTORIAL HepG2 Assay for human Early Growth Response 1 (EGR1) (AID 2282938). The settings on record: HepG2 Attagene CIS-FACTORIAL EGR reporter mRNA; actives raise or lower the signal. An outline of the steps:
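Fluorescent capillary-electrophoresis signal of reporter cDNA fragments serves as read-out. HepG2 cells bear transiently transfected cis-promoter reporter units and are exposed 24 h; gain- or loss-of-signal is fitted against DMSO.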

Assay [17] can be described thus: ATG_GRE_CIS: Attagene CIS-FACTORIAL HepG2 Assay for human Glucocorticoid Response Elements (GRE) (AID 2282947). The settings on record: HepG2 GRE cis-reporter, Attagene multiplex mRNA; actives raise or lower the signal. Summed up: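 Transient MRTU transfection of human HepG2 liver cells; cis-regulated reporters report endogenous factors. 24 h dosing → RNA isolation → RT-PCR → 6-FAM primer extension → HpaI cut → CE fragment analysis. Bidirectional fit, DMSO negative control.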

Assay [18] concerns the target Bile acid receptor (Homo sapiens) (UniProt Q96RI1). The experiment in a line: ATG_IR1_CIS: Attagene CIS-FACTORIAL HepG2 Assay for human Nuclear Receptor Subfamily 1 Group H Member 4 (NR1H4), IR1 submotif (AID 2282946). The settings on record: IR1 reporter transcription, actives raise or lower the signal. An outline of the steps:
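Cells (human HepG2) carry transiently transfected cis-promoter reporter transcription units. Compounds are incubated 24 h, total RNA is reverse-transcribed and amplified, and labelled fragments are resolved by capillary electrophoresis. Curves use DMSO as baseline.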

The target of assay [19] is Hypoxia-inducible factor 1-alpha (Homo sapiens) (UniProt Q16665). The experiment in a line: ATG_HIF1a_CIS: Attagene CIS-FACTORIAL HepG2 Assay for human Hypoxia Inducible Factor 1 (HIF1A) (AID 2282951). The settings on record: HepG2 Attagene cis-factorial HIF1a reporter transcription; actives raise or lower the signal. Summed up:
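Endogenous-TF cis reporter readout, human HepG2 cells, 24 h incubation; mRNA detected via RT-PCR and capillary electrophoresis fluorescence; DMSO-normalised bidirectional fitting.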

Among the data in PubChem BioAssay (EPA / NIEHS) are outcome and AC50 values, retold here.

As usually defined, the AC50 is the concentration giving half of the maximal activity seen.

The source made the active and inactive calls. How the source made its calls: active means hit-call score of the fitted dose curve at least 0.9, where 1 is the maximum; inactive means score below 0.9.

Hepatocyte nuclear factor 6 (Homo sapiens), sequence (Q9UBC0 whole entry, looked up): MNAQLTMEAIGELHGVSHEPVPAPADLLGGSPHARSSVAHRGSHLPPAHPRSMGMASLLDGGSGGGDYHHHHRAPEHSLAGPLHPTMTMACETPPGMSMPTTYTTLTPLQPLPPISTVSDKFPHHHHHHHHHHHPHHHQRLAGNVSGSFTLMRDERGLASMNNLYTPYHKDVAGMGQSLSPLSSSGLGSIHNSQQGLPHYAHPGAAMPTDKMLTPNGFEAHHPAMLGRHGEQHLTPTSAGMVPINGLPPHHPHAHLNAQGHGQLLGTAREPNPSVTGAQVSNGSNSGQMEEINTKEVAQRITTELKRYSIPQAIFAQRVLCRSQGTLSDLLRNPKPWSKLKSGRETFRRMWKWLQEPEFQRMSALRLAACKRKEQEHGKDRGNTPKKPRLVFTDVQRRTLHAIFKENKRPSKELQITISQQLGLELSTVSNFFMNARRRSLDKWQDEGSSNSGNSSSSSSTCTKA
Heat shock factor protein 1 (Homo sapiens), sequence (Q00613 whole entry, looked up, the tested form may be a part): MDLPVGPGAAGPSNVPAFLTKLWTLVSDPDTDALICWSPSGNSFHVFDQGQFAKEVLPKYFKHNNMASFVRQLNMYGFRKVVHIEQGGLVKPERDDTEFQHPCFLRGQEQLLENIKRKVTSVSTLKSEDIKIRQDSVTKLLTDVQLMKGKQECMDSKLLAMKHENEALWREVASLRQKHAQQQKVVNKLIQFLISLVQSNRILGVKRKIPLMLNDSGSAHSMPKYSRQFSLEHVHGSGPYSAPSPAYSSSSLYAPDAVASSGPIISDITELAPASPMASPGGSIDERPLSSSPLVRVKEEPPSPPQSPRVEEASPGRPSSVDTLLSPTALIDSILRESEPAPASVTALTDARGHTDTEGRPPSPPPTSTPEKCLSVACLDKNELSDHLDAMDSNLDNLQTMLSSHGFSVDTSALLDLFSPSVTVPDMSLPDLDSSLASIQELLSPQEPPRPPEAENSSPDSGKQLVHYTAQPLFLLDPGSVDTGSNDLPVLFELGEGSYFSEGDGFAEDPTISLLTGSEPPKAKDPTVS
Hepatocyte nuclear factor 3-beta (Homo sapiens), sequence (Q9Y261 whole entry, looked up, the tested form may be a part): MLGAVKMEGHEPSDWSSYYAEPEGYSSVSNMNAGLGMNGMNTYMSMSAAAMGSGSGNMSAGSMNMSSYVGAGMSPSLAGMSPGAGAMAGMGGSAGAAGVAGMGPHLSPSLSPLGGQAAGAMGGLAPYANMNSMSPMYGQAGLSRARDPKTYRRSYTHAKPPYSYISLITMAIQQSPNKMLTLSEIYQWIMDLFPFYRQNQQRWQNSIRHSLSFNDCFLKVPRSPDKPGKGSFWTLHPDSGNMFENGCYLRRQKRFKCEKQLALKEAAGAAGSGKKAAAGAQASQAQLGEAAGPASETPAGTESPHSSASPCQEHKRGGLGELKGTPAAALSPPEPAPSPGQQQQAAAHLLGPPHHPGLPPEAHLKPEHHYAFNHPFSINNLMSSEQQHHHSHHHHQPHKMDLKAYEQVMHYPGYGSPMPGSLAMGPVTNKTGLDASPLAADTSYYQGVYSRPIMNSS
Transcription factor E2F1 (Homo sapiens), sequence (Q01094 whole entry, looked up): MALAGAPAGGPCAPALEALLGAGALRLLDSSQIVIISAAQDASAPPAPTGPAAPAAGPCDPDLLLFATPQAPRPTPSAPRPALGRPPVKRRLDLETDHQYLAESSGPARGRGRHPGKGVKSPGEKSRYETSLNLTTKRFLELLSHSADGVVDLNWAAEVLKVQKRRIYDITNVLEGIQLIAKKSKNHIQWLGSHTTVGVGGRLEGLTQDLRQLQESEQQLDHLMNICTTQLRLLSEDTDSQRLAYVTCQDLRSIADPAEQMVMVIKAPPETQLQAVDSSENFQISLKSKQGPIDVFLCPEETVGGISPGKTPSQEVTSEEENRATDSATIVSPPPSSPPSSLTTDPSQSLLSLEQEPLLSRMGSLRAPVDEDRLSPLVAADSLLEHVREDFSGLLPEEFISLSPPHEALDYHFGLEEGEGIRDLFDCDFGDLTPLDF
Hypoxia-inducible factor 1-alpha (Homo sapiens), sequence (Q16665 whole entry, looked up): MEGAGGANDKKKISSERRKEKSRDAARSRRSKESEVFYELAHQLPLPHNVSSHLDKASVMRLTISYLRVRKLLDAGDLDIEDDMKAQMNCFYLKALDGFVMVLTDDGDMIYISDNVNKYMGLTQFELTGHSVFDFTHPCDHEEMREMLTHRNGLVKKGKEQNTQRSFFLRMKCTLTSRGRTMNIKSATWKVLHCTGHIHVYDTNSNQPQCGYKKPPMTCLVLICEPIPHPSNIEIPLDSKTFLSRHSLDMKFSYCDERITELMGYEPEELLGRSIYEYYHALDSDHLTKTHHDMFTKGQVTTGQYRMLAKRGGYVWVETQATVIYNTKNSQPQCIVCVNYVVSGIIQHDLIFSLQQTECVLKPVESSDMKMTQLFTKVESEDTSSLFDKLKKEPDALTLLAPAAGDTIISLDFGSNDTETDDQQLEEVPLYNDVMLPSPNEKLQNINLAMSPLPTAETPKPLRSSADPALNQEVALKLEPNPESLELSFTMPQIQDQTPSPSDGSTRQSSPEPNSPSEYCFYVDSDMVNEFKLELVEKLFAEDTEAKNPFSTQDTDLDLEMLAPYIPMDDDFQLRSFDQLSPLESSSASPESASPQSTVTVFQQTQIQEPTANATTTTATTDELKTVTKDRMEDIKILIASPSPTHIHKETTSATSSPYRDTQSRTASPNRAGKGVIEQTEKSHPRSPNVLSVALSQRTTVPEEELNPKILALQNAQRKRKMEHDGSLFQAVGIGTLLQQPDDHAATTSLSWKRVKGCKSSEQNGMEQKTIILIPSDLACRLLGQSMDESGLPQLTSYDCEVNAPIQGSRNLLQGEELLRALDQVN
Bile acid receptor (Homo sapiens), sequence (Q96RI1 whole entry, looked up, the tested form may be a part): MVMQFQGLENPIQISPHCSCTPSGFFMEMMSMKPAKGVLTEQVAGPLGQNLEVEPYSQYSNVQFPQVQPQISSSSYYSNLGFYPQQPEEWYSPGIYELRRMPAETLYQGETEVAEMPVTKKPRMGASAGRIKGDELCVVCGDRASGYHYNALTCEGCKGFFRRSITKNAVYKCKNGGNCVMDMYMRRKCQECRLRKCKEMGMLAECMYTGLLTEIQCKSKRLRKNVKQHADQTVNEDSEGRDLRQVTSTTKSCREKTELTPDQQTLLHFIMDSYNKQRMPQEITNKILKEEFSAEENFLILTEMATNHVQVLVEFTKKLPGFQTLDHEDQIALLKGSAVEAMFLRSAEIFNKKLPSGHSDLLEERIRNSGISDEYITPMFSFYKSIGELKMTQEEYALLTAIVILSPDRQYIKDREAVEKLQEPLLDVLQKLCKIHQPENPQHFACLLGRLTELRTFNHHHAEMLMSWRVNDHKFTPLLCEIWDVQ

`CC(C)c1cccc(C(C)C)c1N`: the result in [1], in assay [2], in [3], in assay [4], in assay [5] and in assay [6] was inactive. Further, the molecule was called inactive in assay [7], in assay [8], in assay [9], in assay [10], in assay [11] and in assay [12]. Besides, the outcome in [13], in assay [14] and in assay [15] was inactive.

`CC(C)CCOCc1ccccc1`: the outcome in assay [1], in assay [2], in [16], in assay [3], in assay [4] and in assay [5] was inactive. Further, the molecule was classed as inactive in assay [6], in assay [7], in [8], in assay [9], in [17] and in [10]. Moreover, the molecule was called inactive in [11], in [12], in assay [13], in [14] and in [15].

Turning to `CC(C=O)c1ccccc1` (configuration not stated), the call in assay [1], in assay [2], in [16], in assay [3], in [4] and in assay [5] was inactive. The call in assay [6], in assay [7], in assay [8], in [9], in assay [18] and in assay [17] was inactive. Also, the call in assay [10], in assay [11], in assay [12], in assay [19], in assay [13] and in [15] was inactive.

Regarding `c1ccc2cnccc2c1`, the result in assay [1], in assay [2], in [16], in assay [3], in [4] and in [5] was inactive. For the same molecule, the molecule was classed as inactive in [6], in assay [8], in [9], in [17], in assay [10] and in [11]. Besides, the molecule was classed as inactive in assay [12], in assay [19], in assay [13], in assay [14] and in assay [15].

Turning to `Oc1ccccc1Cc1ccccc1O`, the outcome in assay [1], in [2], in assay [3], in assay [5], in [6] and in assay [7] was inactive. Besides, the result in assay [8], in [9], in assay [11], in assay [12], in assay [13] and in assay [14] was inactive. The AC50 in [4] is 27.7 µM (active); in assay [10], 149 µM (active); in assay [19] it was 134 µM (active); in assay [15], 124 µM (active).

Turning to `CCC(C)c1ccccc1` (configuration not stated), the call in [1], in assay [2], in [16], in assay [3], in assay [4] and in [5] was inactive. Also, the outcome in assay [6], in assay [7], in assay [8], in [9], in assay [18] and in [10] was inactive. For the same molecule, the molecule was classed as inactive in assay [11], in assay [12], in assay [19], in assay [13] and in assay [15].

For the molecule `C=C(C)C1CC=C(C)CC1` (configuration not stated), the result in [1], in assay [2], in assay [16], in assay [3], in assay [4] and in assay [5] was inactive. Besides, the molecule was called inactive in assay [6], in assay [7], in assay [8], in [9], in [10] and in assay [11]. Further, the result in assay [12], in assay [19], in assay [13], in assay [14] and in assay [15] was inactive.
